GPT2 inhibitor: Primary qHTS assay for inhibitors of Glutamate pyruvate transaminase 2 (GPT2). Alanine aminotransferase 2 (Homo sapiens), Q8TD30. Recombinant GPT2, coupled pyruvate oxidase/HRP Amplex Red fluorescence. Potency, µM (highest dose often 57.7 µM), hits mostly inhibitors. actives 0.25% (n = 100,000); note: nearly all actives have a fitted effect of over 60% in size
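Inhibition is scored from Amplex Red fluorescence generated when pyruvate oxidase and HRP act on pyruvate released by GPT2. Reactions contain 10ng/uL enzyme, 250uM a-KG and 2mM L-alanine and run 30 min at room temperature.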
NPR1 antag: Natriuretic polypeptide receptor (hNpr1) antagonism - Primary qHTS; Atrial natriuretic peptide receptor 1 (Homo sapiens), P16066; HEK293 hNpr1 GloSensor cGMP, ANP-stimulated luminescence; Potency, µM (titrated, usually from 46.3 µM), hits mostly inhibitors; actives 1.6% (n = 76,000); calls by dose curve; note: nearly all actives have a fitted effect of over 60% in size
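Compound pre-incubated 30 min at room temperature on GloSensor-loaded HEK293 cells stably carrying hNpr1 and the pGS-40F cGMP biosensor. Stimulation uses hNppA at 0.1 nM final; luminescence is taken at baseline and 20 min post-agonist.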
3T3 cytotox: Cytotoxic Profiling in NIH 3T3 Cell Line of Diverse Libraries Using Quantitative High-Throughput Screening; NIH 3T3 viability, CellTiter-Glo ATP luminescence, 48-72 h; Potency, µM (highest dose often 96.7 µM), actives largely listed as inhibitors; actives 4.3% (n = 94,000); AID 1345082, 2018; note: nearly all actives have a fitted effect of over 55% in size
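Cells were seeded at 400 per well, treated with pin-transferred compound, and kept 48 or 72 hr at 37 °C before CellTiter-Glo addition and luminescence imaging of cellular ATP.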
FLuc inh: Firefly luciferase inhibition profiling of diverse chemical library using quantitative high-throughput screening; Luciferin 4-monooxygenase (Photinus pyralis), P08659; purified P. pyralis luciferase, luminescence, biochemical; Potency, µM (series often up to 115 µM), actives largely listed as inhibitors; actives 2.5% (n = 76,000); AID 1347043, 2019; note: nearly all actives have a fitted effect of over 65% in size
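Cell-free enzyme assay, 10nM P. pyralis luciferase, luciferin and ATP each at 10uM. Inhibition profiled over a 6-point titration, read as luminescence.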
HEK cytotox: Cytotoxic Profiling in HEK 293 Cell Line of Diverse Libraries Using Quantitative High-Throughput Screening; actives 6.6% (n = 94,000); HEK 293 viability, ATP luminescence (CellTiter-Glo), 48-72 h; Potency, µM (highest dose often 115 µM), most hits filed as inhibitors; note: nearly all actives have a fitted effect of over 60% in size
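Viability of HEK 293 cells, plated at 250 cells/well, was judged by cellular ATP after compound treatment for 48 or 72 hr. Luminescence was imaged 10 min after CellTiter-Glo addition at room temperature.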
Numbers stand for hits; . = inactive; ? = inconclusive; / = no result given. Most compounds without a hit are left out; they make up all but 10% or so of the library. Unless noted, calls come from the whole dose curve; as a rule, active = well fitted curve in the direction sought with a large enough effect; inconclusive = small, poorly fitted or top-dose-only effect, or another doubt; inactive = no such curve, though single readings can be large; an effect the other way counts as inactive or inconclusive.

SMILES	GPT2 inhibitor	NPR1 antag	3T3 cytotox	FLuc inh	HEK cytotox
OC(c1cccc(C(F)(F)F)c1)c1nc(Nc2ccncc2)n[nH]1 (stereo not given)	.	.	.	.	?
CCN1c2cc(C(=O)Nc3cccc(Br)c3)ccc2C(=O)N2CCCCC21 (stereo not given)	.	.	17.8µM	.	17.8µM
c1cnc2nc(C3CCNC3)[nH]c2c1 (stereo not given)	.	.	.	.	.
CN(Cc1cccc(C(F)(F)F)c1)C(=O)c1cccc(Cl)c1	.	.	?	.	100µM
Cc1ccc(NC(=O)c2ccc3nc(-c4ccncc4)oc3c2)cc1	.	/	.	/	.
CN(C)c1ccc(CNC2(Cc3cc(COc4ccccc4)on3)COC2)cc1	.	.	?	.	?
O=C(c1ccc(Cl)cc1)N1CC2(CCCN(Cc3ccccn3)C2)Cc2ccccc21 (stereo not given)	.	/	?	/	32µM
Cc1nn(-c2ccccc2)c2c1C(C(C)C)N(C1CCN(C(=O)c3ccc(C(F)(F)F)cc3)C1)C2=O (stereo not given)	/	/	16µM	/	?
COc1ccccc1CC(=O)N1CCCN(CCc2ccccc2)c2ccccc21	.	.	?	.	40µM
COc1ccccc1-c1ccc(CN2CCCCC2C(=O)NC2CC2)cc1 (stereo not given)	/	/	?	/	40µM
O=c1n(CC2CC2)nc2n1CCC(NS(=O)(=O)c1ccc3c(c1)OCCO3)CC2 (stereo not given)	.	/	.	/	.
Cc1cc(C(=O)NCc2cccs2)c2c(C3CCCNC3)noc2n1 (stereo not given)	.	/	.	/	.
COc1ccc(C2(C(=O)N3CCC(Cc4nc(-c5ccccc5)n[nH]4)C3)CC2)cc1 (stereo not given)	.	/	?	/	?

Screening data as filed in PubChem.
